# Source: PubChem BioAssay (NCATS)
# Records with an inconclusive call do not appear. Calls of active or inactive are those of the source. The call rests on the fitted dose curve; in most records, active means well fitted curve in the direction sought with a large enough effect; inconclusive means small, poorly fitted or top-dose-only effect, or another doubt; inactive means no such curve, though single readings can be large; an effect the other way counts as inactive or inconclusive.
# What was measured:
# [1] = Quantitative High-Throughput drug screen in 47 multiple myeloma cell lines against the NCATS MIPE library collection: AMO1_DSMZ cell viability assay (AID 1918927; further: nearly all actives have a fitted effect of over 30% in size; further: potency means the concentration at half of the fitted maximal effect)
# Method in brief: (§1)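 Luminescent ATP measurement with CellTiter-Glo gives viability, scaled between DMSO-only wells (100%) and media-only wells (0%). Cells, 500 per well, faced library compounds for 48 hours at 37C.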
# [2] = Quantitative High-Throughput drug screen in 47 multiple myeloma cell lines against the NCATS MIPE library collection: ARP1_JJKsccF8 cell viability assay (AID 1918928; further: nearly all actives have a fitted effect of over 40% in size; further: potency means the concentration at half of the fitted maximal effect)
# Method in brief: (§2)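 ATP readout (CellTiter-Glo), 48 h drug incubation, 37 °C/5% CO2, 500 cells per well; normalisation to DMSO (100%) and media-only (0%) controls.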
# [3] = Quantitative High-Throughput drug screen in 47 multiple myeloma cell lines against the NCATS MIPE library collection: Karpas620_DSMZ cell viability assay (AID 1918959); further: nearly all actives have a fitted effect of over 30% in size; further: potency means the concentration at half of the fitted maximal effect
# Method in brief: (§3)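 Viability readout: CellTiter-Glo luminescence following 5 min room-temperature incubation with reagent. Prior exposure: 48 h, 37C, humidified 5% CO2, 500 cells per well.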
# [4] = Quantitative High-Throughput drug screen in 47 multiple myeloma cell lines against the NCATS MIPE library collection: KMM1_JCRB cell viability assay (AID 1918960); further: nearly all actives have a fitted effect of over 30% in size; further: potency means the concentration at half of the fitted maximal effect
# Method in brief: as §2
# [5] = Quantitative High-Throughput drug screen in 47 multiple myeloma cell lines against the NCATS MIPE library collection: JIM1_ECACC cell viability assay (AID 1918964; further: potency means the concentration at half of the fitted maximal effect)
# Method in brief: as §1
# [6] = Quantitative High-Throughput drug screen in 47 multiple myeloma cell lines against the NCATS MIPE library collection: INA6_PLB cell viability assay (AID 1918965; further: nearly all actives have a fitted effect of over 55% in size; further: potency means the concentration at half of the fitted maximal effect)
# Method in brief: (§4)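 Approved and investigational drugs from MIPE 4.0 were added by pin tool to 500 cells per well. After 48 hours at 37C, ATP-based CellTiter-Glo luminescence indicated remaining viability.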
# [7] = Quantitative High-Throughput drug screen in 47 multiple myeloma cell lines against the NCATS MIPE library collection: JJN3_DSMZ cell viability assay (AID 1918966; further: potency means the concentration at half of the fitted maximal effect; nearly all actives have a fitted effect of over 50% in size)
# Method in brief: as §1
# [8] = Quantitative High-Throughput drug screen in 47 multiple myeloma cell lines against the NCATS MIPE library collection: H1112_PLB cell viability assay (AID 1918967; further: nearly all actives have a fitted effect of over 30% in size; further: potency means the concentration at half of the fitted maximal effect)
# Method in brief: as §1
# [9] = Quantitative High-Throughput drug screen in 47 multiple myeloma cell lines against the NCATS MIPE library collection: Karpas25_ECACC cell viability assay (AID 1918968; further: nearly all actives have a fitted effect of over 35% in size; further: potency means the concentration at half of the fitted maximal effect)
# Method in brief: as §1
# [10] = Quantitative High-Throughput drug screen in 47 multiple myeloma cell lines against the NCATS MIPE library collection: KMS12PE_JCRB cell viability assay (AID 1918972); further: nearly all actives have a fitted effect of over 30% in size; further: potency means the concentration at half of the fitted maximal effect
# Method in brief: as §4
# [11] = Quantitative High-Throughput drug screen in 47 multiple myeloma cell lines against the NCATS MIPE library collection: KMS20_JCRB cell viability assay (AID 1918973); further: nearly all actives have a fitted effect of over 45% in size; further: potency means the concentration at half of the fitted maximal effect
# Method in brief: as §1
# [12] = Quantitative High-Throughput drug screen in 47 multiple myeloma cell lines against the NCATS MIPE library collection: KMS26_JCRB cell viability assay (AID 1918975); further: nearly all actives have a fitted effect of over 45% in size; further: potency means the concentration at half of the fitted maximal effect
# Method in brief: (§5)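 Steps: seed 500 cells per well; pin-transfer MIPE 4.0 library; incubate 48 h at 37C, 5% CO2, humidified; add CellTiter-Glo, 5 min room temperature; read luminescence.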
# [13] = Quantitative High-Throughput drug screen in 47 multiple myeloma cell lines against the NCATS MIPE library collection: MMM1_PLB cell viability assay (AID 1918976); further: nearly all actives have a fitted effect of over 35% in size; further: potency means the concentration at half of the fitted maximal effect
# Method in brief: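 MIPE 4.0 approved/investigational drugs; 500 cells/well; 48 h 37 °C humidified 5% CO2; CTG luminescence readout; DMSO = 100%, media = 0% viability.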
# [14] = Quantitative High-Throughput drug screen in 47 multiple myeloma cell lines against the NCATS MIPE library collection: KMS27_JCRB cell viability assay (AID 1918970)
# Method in brief: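 ATP-based viability (CellTiter-Glo luminescence) is measured in cells treated 48 h with approved and investigational drugs at 37 °C. Controls are DMSO-only wells for full viability and media-only wells for none.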
# [15] = Quantitative High-Throughput drug screen in 47 multiple myeloma cell lines against the NCATS MIPE library collection: KMS21BM_JCRB cell viability assay (AID 1918974); conditions: ATP luminescence, 48 h; viability: at 45.8 µM (top of the series); further: potency means the concentration at half of the fitted maximal effect
# Method in brief: as §1
# [16] = Quantitative High-Throughput drug screen in 47 multiple myeloma cell lines against the NCATS MIPE library collection: JIM3_ECACC cell viability assay (AID 1918963; further: nearly all actives have a fitted effect of over 35% in size; further: potency means the concentration at half of the fitted maximal effect)
# Method in brief: as §3
# [17] = Quantitative High-Throughput drug screen in 47 multiple myeloma cell lines against the NCATS MIPE library collection: KMS12BM_JCRB cell viability assay (AID 1918971); further: nearly all actives have a fitted effect of over 35% in size; further: potency means the concentration at half of the fitted maximal effect
# Method in brief: as §5
# [18] = Quantitative High-Throughput drug screen in 47 multiple myeloma cell lines against the NCATS MIPE library collection: ARD_JJKsccE7 cell viability assay (AID 1918929; further: potency means the concentration at half of the fitted maximal effect)
# Method in brief: as §1
# [19] = Quantitative High-Throughput drug screen in 47 multiple myeloma cell lines against the NCATS MIPE library collection: KHM11_PLB cell viability assay (AID 1918962); further: nearly all actives have a fitted effect of over 35% in size
# Method in brief: as §3
# [20] = Quantitative High-Throughput drug screen in 47 multiple myeloma cell lines against the NCATS MIPE library collection: Karpas417_ECACC cell viability assay (AID 1918961); conditions: Karpas417 myeloma viability, CellTiter-Glo ATP luminescence, 48 h; viability (% of DMSO): at 45.8 µM (top of the series); further: potency means the concentration at half of the fitted maximal effect
# Method in brief: as §4
structure (smiles),measurement,setting,value
COC[C@H]1OC(=O)c2coc3c2[C@@]1(C)C1=C(C3=O)[C@@H]2CC[C@H](O)[C@@]2(C)C[C@@H]1OC(C)=O,Potency,[1],5260 nM (active)
same,Potency,[2],332 nM (active)
same,Potency,[3],3720 nM (active)
same,Potency,[4],5900 nM (active)
same,Potency,[5],1480 nM (active)
same,Potency,[6],1180 nM (active)
same,Potency,[7],3320 nM (active)
same,Potency,[8],1050 nM (active)
same,Potency,[9],264 nM (active)
same,Potency,[10],6620 nM (active)
same,Potency,[11],5260 nM (active)
same,Potency,[12],3320 nM (active)
same,Potency,[13],1050 nM (active)
COc1ccc2c(c1)[C@]13CCCCC1C(C2)N(C)CC3 (stereo partly drawn),Potency,[1],inactive
same,Potency,[2],inactive
same,Potency,[3],inactive
same,Potency,[4],inactive
same,Potency,[5],inactive
same,Potency,[6],inactive
same,Potency,[10],inactive
same,Potency,[13],inactive
COc1ccc(N(C(=O)Oc2c(C)cccc2C)c2ccnc(Nc3ccc(N4CCN(C)CC4)cc3)n2)c(OC)c1,Potency,[1],1480 nM (active)
same,Potency,[3],2640 nM (active)
same,Potency,[4],2960 nM (active)
same,Potency,[5],2640 nM (active)
same,Potency,[6],1480 nM (active)
same,Potency,[7],18700 nM (active)
same,Potency,[8],372 nM (active)
same,Potency,[9],2640 nM (active)
same,Potency,[14],2960 nM (active)
same,Potency,[15],235 nM (active)
same,Potency,[12],1480 nM (active)
same,Potency,[13],3720 nM (active)
CC(C)(C)c1cc(C=C(C#N)C#N)cc(Br)c1O,Potency,[1],26400 nM (active)
same,Potency,[2],26400 nM (active)
same,Potency,[4],18700 nM (active)
same,Potency,[16],16600 nM (active)
same,Potency,[6],4180 nM (active)
same,Potency,[7],23500 nM (active)
same,Potency,[8],16600 nM (active)
same,Potency,[9],3720 nM (active)
same,Potency,[17],16600 nM (active)
same,Potency,[11],13200 nM (active)
CCN1C[C@]2(OC(=O)c3ccccc3NC(C)=O)CC[C@H](OC)[C@@]34[C@H]5CC6[C@@H](OC)C[C@](O)(C(C[C@@H]23)[C@@H]14)[C@@]5(O)[C@@H]6OC,Potency,[1],inactive
same,Potency,[2],inactive
same,Potency,[3],inactive
same,Potency,[4],inactive
same,Potency,[16],inactive
same,Potency,[6],inactive
same,Potency,[8],inactive
same,Potency,[9],inactive
same,Potency,[10],inactive
same,Potency,[12],inactive
C=C1C[C@H]2[C@H]3CCC(=O)[C@@]3(C)CC[C@@H]2[C@@]2(C)C=CC(=O)C=C12,Potency,[1],18700 nM (active)
same,Potency,[3],23500 nM (active)
same,Potency,[6],20900 nM (active)
same,Potency,[7],14800 nM (active)
same,Potency,[14],18700 nM (active)
same,Potency,[17],20900 nM (active)
same,Potency,[10],29600 nM (active)
same,Potency,[15],14800 nM (active)
same,Potency,[13],6620 nM (active)
O=C(N[C@@H](COc1ccc2[nH]c(=O)[nH]c2c1)c1ccccc1)c1cccn(Cc2ccc(F)c(F)c2)c1=O,Potency,[1],18700 nM (active)
same,Potency,[18],18700 nM (active)
same,Potency,[4],18700 nM (active)
same,Potency,[10],18700 nM (active)
same,Potency,[11],18700 nM (active)
Cc1nc(-c2ccc(-c3ccc(C(=O)N4CCc5cc6c(cc54)C4(CCN(C)CC4)CO6)cc3)c(C)c2)no1,Potency,[1],inactive
same,Potency,[2],inactive
same,Potency,[3],inactive
same,Potency,[4],inactive
same,Potency,[8],inactive
same,Potency,[17],inactive
same,Potency,[11],inactive
C[C@]12CCC(=O)C(O)=C1CC[C@@H]1[C@H]3CCC(=O)[C@@]3(C)CC[C@@H]12,Potency,[1],inactive
same,Potency,[18],inactive
same,Potency,[3],inactive
same,Potency,[4],inactive
same,Potency,[19],inactive
same,Potency,[8],inactive
same,Potency,[17],20900 nM (active)
same,Potency,[10],inactive
same,Potency,[12],inactive
same,Potency,[13],2350 nM (active)
CC(C)(O)C(=O)Nc1ccc([N+](=O)[O-])c(C(F)(F)F)c1,Potency,[1],11800 nM (active)
same,Potency,[2],inactive
same,Potency,[3],18700 nM (active)
same,Potency,[6],7430 nM (active)
same,Potency,[8],9350 nM (active)
same,Potency,[9],9350 nM (active)
same,Potency,[10],23500 nM (active)
C=CCON=C(C[C@H]1O[C@@H]2O[C@]3(C)CC[C@@H]4[C@H](C)CC[C@@H]([C@H]1C)[C@@]24OO3)[C@H]1O[C@@H]2O[C@]3(C)CC[C@H]4[C@H](C)CC[C@@H]([C@@H]1C)[C@@]24OO3,Potency,[1],118 nM (active)
same,Potency,[2],20.9 nM (active)
same,Potency,[20],148 nM (active)
same,Potency,[16],372 nM (active)
same,Potency,[6],469 nM (active)
same,Potency,[7],418 nM (active)
same,Potency,[8],469 nM (active)
same,Potency,[11],372 nM (active)
same,Potency,[12],264 nM (active)
same,Potency,[13],187 nM (active)
O=C(Nc1ccncc1)C(=O)c1cn(Cc2ccc(Cl)cc2)c2ccccc12,Potency,[1],16.6 nM (active)
same,Potency,[2],74.3 nM (active)
same,Potency,[4],18.7 nM (active)
same,Potency,[5],16.6 nM (active)
same,Potency,[6],13.2 nM (active)
same,Potency,[9],46.9 nM (active)
same,Potency,[14],20.9 nM (active)
same,Potency,[10],20.9 nM (active)
same,Potency,[15],7.4 nM (active)
same,Potency,[12],9350 nM (active)
same,Potency,[13],14800 nM (active)
c1cc2c(cc1[C@H]1OC[C@H]3[C@H]1CO[C@H]3c1ccc3c(c1)OCO3)OCO2,Potency,[1],inactive
same,Potency,[18],inactive
same,Potency,[3],inactive
same,Potency,[16],inactive
same,Potency,[6],inactive
same,Potency,[11],inactive
CCC(=O)OC1CCC2C3CCC4=CC(=O)CC[C@@]4(C)C3CC[C@]12C (stereo partly drawn),Potency,[1],inactive
same,Potency,[18],inactive
same,Potency,[3],inactive
same,Potency,[4],inactive
same,Potency,[16],inactive
same,Potency,[6],20900 nM (active)
same,Potency,[8],inactive
same,Potency,[12],inactive
COc1cc([C@@H]2c3cc4c(cc3[C@@H](O)C3COC(=O)C32)OCO4)cc(OC)c1O (stereo partly drawn),Potency,[1],1 nM (active)
same,Potency,[2],20.9 nM (active)
same,Potency,[3],18.7 nM (active)
same,Potency,[4],18.7 nM (active)
same,Potency,[5],4.2 nM (active)
same,Potency,[6],41.8 nM (active)
same,Potency,[7],118 nM (active)
same,Potency,[8],52.6 nM (active)
same,Potency,[10],37.2 nM (active)
same,Potency,[11],66.2 nM (active)
same,Potency,[12],105 nM (active)
same,Potency,[13],93.5 nM (active)
